# Tests used:
# YSK1 = system: T1, YSK1; conditions: Compound Concentration (nM):1000
# T1 construct: gene STK25
# YSK4 = system: T2, YSK4; conditions: Compound Concentration (nM):1000
# T2 construct: gene MAP3K19
# ZAK = conditions: Compound Concentration (nM):1000
# ZAP70 = conditions: Compound Concentration (nM):1000
# p38-alpha = system: T3, p38-alpha; conditions: Compound Concentration (nM):1000
# T3 construct: gene MAPK14
# p38-beta = system: T4, p38-beta; conditions: Compound Concentration (nM):1000
# T4 construct: gene MAPK11
# p38-delta = system: T5, p38-delta; conditions: Compound Concentration (nM):1000
# T5 construct: gene MAPK13
# p38-gamma = system: T6, p38-gamma; conditions: Compound Concentration (nM):1000
# T6 construct: gene MAPK12
# 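For Percent Control in this document: KINOMEscan scanMAX binding as percent activity remaining versus control; lower means stronger binding.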
compound,measurement,setting,value
CNCc1ccc(-c2cc(-c3nc(-c4ccc(S(=O)(=O)C(C)C)cc4)cnc3N)on2)cc1 [VE-822],Kinases covered,ATM,ATM
same,Kinases covered,ATR,ATR
CC(C)COC(=O)c1ccc2c(c1)/C(=C/Nc1ccc(S(N)(=O)=O)cc1)C(=O)N2 [GW416981X],Percent Control,YSK1,65%
same,Percent Control,YSK4,11%
same,Percent Control,ZAK,100%
same,Percent Control,ZAP70,100%
same,Percent Control,p38-alpha,100%
same,Percent Control,p38-beta,100%
same,Percent Control,p38-delta,100%
same,Percent Control,p38-gamma,100%
COc1cccc(-n2ncc3c(N/N=C/c4ccncc4)ncnc32)c1 [GW784752X],Percent Control,YSK1,90%
same,Percent Control,YSK4,21%
same,Percent Control,ZAK,39%
same,Percent Control,ZAP70,98%
same,Percent Control,p38-alpha,100%
same,Percent Control,p38-beta,100%
same,Percent Control,p38-delta,100%
same,Percent Control,p38-gamma,100%
CN1C(=O)c2ccccc2N(C)c2nc(Nc3cnn(C4CCNCC4)c3)ncc21 [XMD-17-51],Kinases covered,ABL1,ABL1
same,Kinases covered,AURKA,AURKA
CCn1c(-c2nonc2N)nc2c(C#CC(C)(C)O)nc(OCCNC)cc21.Cl [GSK949675],Percent Control,YSK1,89%
same,Percent Control,YSK4,0%
same,Percent Control,ZAK,100%
same,Percent Control,ZAP70,100%
same,Percent Control,p38-alpha,100%
same,Percent Control,p38-beta,94%
same,Percent Control,p38-delta,100%
same,Percent Control,p38-gamma,84%
same,Kinases covered,AKT1,AKT1
same,Kinases covered,AKT2,AKT2
COc1cc(-c2cncc(-c3cnn(C4CCNCC4)c3)c2)cc(OC)c1OC [K05908],Kinases covered,ACVR1B,ACVR1B
same,Kinases covered,ACVR1,ACVR1
same,Kinases covered,ACVRL1,ACVRL1
CN(C)CCNC(=O)Nc1ccc(N(C)c2ccnc(Nc3ccc(CS(C)(=O)=O)cc3)n2)cc1.Cl [GW830900A],Percent Control,YSK1,100%
same,Percent Control,YSK4,12%
same,Percent Control,ZAK,100%
same,Percent Control,ZAP70,90%
same,Percent Control,p38-alpha,99%
same,Percent Control,p38-beta,100%
same,Percent Control,p38-delta,99%
same,Percent Control,p38-gamma,100%
Nc1ncnc2occ(-c3ccc(NC(=O)Nc4cc(C(F)(F)F)ccc4F)cc3)c12 [GW770249X],Percent Control,YSK1,70%
same,Percent Control,YSK4,0.1%
same,Percent Control,ZAK,46%
same,Percent Control,ZAP70,86%
same,Percent Control,p38-alpha,85%
same,Percent Control,p38-beta,57%
same,Percent Control,p38-delta,4.8%
same,Percent Control,p38-gamma,18%
COc1cc(/C=N/Nc2ncnc3[nH]ncc23)ccc1O [GW578748X],Percent Control,YSK1,70%
same,Percent Control,YSK4,3.2%
same,Percent Control,ZAK,59%
same,Percent Control,ZAP70,76%
same,Percent Control,p38-alpha,100%
same,Percent Control,p38-beta,100%
same,Percent Control,p38-delta,100%
same,Percent Control,p38-gamma,69%
COc1cc(C)c(N(C)C(=O)CN(C)C)cc1Nc1nc(Nc2cccc(F)c2C(N)=O)c2cc[nH]c2n1 [GSK2219385],Percent Control,YSK1,100%
same,Percent Control,YSK4,51%
same,Percent Control,ZAK,90%
same,Percent Control,ZAP70,81%
same,Percent Control,p38-alpha,97%
same,Percent Control,p38-beta,100%
same,Percent Control,p38-delta,100%
same,Percent Control,p38-gamma,56%
CCn1cc(-c2ccnc3[nH]c(-c4cccc(CN(C)C)c4)cc23)c(-c2ccc(NC(=O)N(C)C)cc2)n1 [GSK1070916],Kinases covered,AURKB,AURKB
CCc1ccc(Oc2nccc(-c3c(-c4ccc(F)cc4)ncn3C3CCNCC3)n2)cc1 [SB-242719],Percent Control,YSK1,100%
same,Percent Control,YSK4,94%
same,Percent Control,ZAK,84%
same,Percent Control,ZAP70,98%
same,Percent Control,p38-alpha,0.1%
same,Percent Control,p38-beta,3%
same,Percent Control,p38-delta,100%
same,Percent Control,p38-gamma,100%
COc1cc(C=NNc2ncnc3c2cnn3-c2ccccc2)ccc1O [GW513184X],Percent Control,YSK1,97%
same,Percent Control,YSK4,3.1%
same,Percent Control,ZAK,48%
same,Percent Control,ZAP70,99%
same,Percent Control,p38-alpha,100%
same,Percent Control,p38-beta,88%
same,Percent Control,p38-delta,88%
same,Percent Control,p38-gamma,97%
COc1ccccc1-c1cc(/C=C2\C(=O)Nc3ncc(Br)cc32)cc(Br)c1O [GW442130X],Percent Control,YSK1,99%
same,Percent Control,YSK4,98%
same,Percent Control,ZAK,100%
same,Percent Control,ZAP70,100%
same,Percent Control,p38-alpha,100%
same,Percent Control,p38-beta,92%
same,Percent Control,p38-delta,67%
same,Percent Control,p38-gamma,57%
same,Kinases covered,AURKA,AURKA
CS(=O)(=O)c1ccc(-c2cnc(N)c(C(=O)Nc3ccccc3)n2)cc1 [VE-821],Kinases covered,ATR,ATR
O=C(NCCO)c1cccc(-c2cc(Nc3ccc(OC(F)(F)F)cc3)ncn2)c1 [GNF-5],Kinases covered,ABL1,ABL1
Cc1cccc(-c2nc(Nc3ccncc3)c3ccccc3n2)n1 [GW855857],Kinases covered,ACVR1B,ACVR1B
Cn1ccc2ncnc(Oc3ccc(Nc4nc5ccccc5[nH]4)cc3)c21 [TPKI-72],Kinases covered,AURKB,AURKB
O=C1Nc2ccc(C(=O)c3ccco3)cc2C1=Cc1cc(Cl)c(O)c(Cl)c1 [GW406108X],Percent Control,YSK1,85%
same,Percent Control,YSK4,20%
same,Percent Control,ZAK,100%
same,Percent Control,ZAP70,100%
same,Percent Control,p38-alpha,93%
same,Percent Control,p38-beta,100%
same,Percent Control,p38-delta,100%
same,Percent Control,p38-gamma,44%
Cl.c1ccc(Cc2nc3ccc(Nc4ncnc5ccccc45)cc3[nH]2)cc1 [GR269666A],Percent Control,YSK1,87%
same,Percent Control,YSK4,100%
same,Percent Control,ZAK,100%
same,Percent Control,ZAP70,90%
same,Percent Control,p38-alpha,100%
same,Percent Control,p38-beta,100%
same,Percent Control,p38-delta,100%
same,Percent Control,p38-gamma,100%
Cc1cccc(-c2cc(Nc3ccncc3)c3ccccc3n2)n1 [GSK223675],Kinases covered,ACVR1B,ACVR1B
NS(=O)(=O)c1ccc(N/N=C2\C(=O)Nc3ccc(Cl)cc32)cc1 [GW280670X],Percent Control,YSK1,80%
same,Percent Control,YSK4,31%
same,Percent Control,ZAK,100%
same,Percent Control,ZAP70,100%
same,Percent Control,p38-alpha,100%
same,Percent Control,p38-beta,100%
same,Percent Control,p38-delta,100%
same,Percent Control,p38-gamma,100%
CNC(=O)c1c(F)cccc1Nc1nc(Nc2cc3c(cc2OC)CCN3C(=O)CN(C)C)nc2[nH]ccc12 [GSK1838705],Kinases covered,ALK,ALK
